Compound activity as filed in PubChem BioAssay.
Most compounds without a hit are left out; they make up all but 0.86% or so of the library.
AmpC detergent: AmpC beta-lactamase inhibition with detergent present; P00811; AmpC hydrolysis of nitrocefin, absorbance 480 nm, 0.01% Triton; Potency, µM (top dose mostly 114 µM), without a hit: at the highest dose activity change, negative = inhibition, actives largely listed as inhibitors; 370,000 tested, 0.041% active;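 further: 0% = no-compound wells and -100% = no-enzyme wells; nearly all actives have a fitted effect of over 25% in size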
Target sequence (P00811 whole entry, looked up): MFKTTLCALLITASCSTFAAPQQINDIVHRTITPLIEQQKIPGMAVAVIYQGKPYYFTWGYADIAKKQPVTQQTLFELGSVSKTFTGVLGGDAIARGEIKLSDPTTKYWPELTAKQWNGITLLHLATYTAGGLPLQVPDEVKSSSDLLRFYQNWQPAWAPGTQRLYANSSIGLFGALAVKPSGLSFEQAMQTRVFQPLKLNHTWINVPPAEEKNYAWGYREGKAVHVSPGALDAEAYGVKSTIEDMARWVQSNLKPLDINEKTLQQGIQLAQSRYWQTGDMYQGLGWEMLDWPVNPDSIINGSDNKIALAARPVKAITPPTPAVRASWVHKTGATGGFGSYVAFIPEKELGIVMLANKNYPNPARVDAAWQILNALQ
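AmpC (5.3 nM in the dispensed reagent) in 20 mM phosphate pH 7.0 with 0.01% (detergent screen) or 0.0001% Triton X-100 was preincubated with compounds for 15 min at room temperature. Nitrocefin was then added from an 800 uM solution, and hydrolysis was followed at 480 nm.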
NS1 function inh: blocks influenza NS1 protein function; 270,000 tested, 0.4% active; Potency, µM (series often up to 46.1 µM), without a hit: at the highest dose activity, positive = more growth; calls by dose curve; further: actives are rising curves; nearly all actives have a fitted effect of over 50% in size
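S. cerevisiae expressing influenza A NS1, grown in glucose, washed, then diluted 1:100 into pH 6.0 -URA galactose medium with 23 nl compound. Growth recovery read as OD600; NS1-free strain serves as control.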
AMA1 RON2 block: disrupts binding of P. falciparum AMA1 to RON2; AlphaScreen AMA1-biotinylated RON2 peptide binding; Potency, µM (series often up to 58.2 µM), inactives show top-dose activity change, negative = inhibition, actives largely listed as inhibitors; 360,000 tested, 0.2% active;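 further: 0% = vehicle wells and -100% = peptide control; nearly all actives have a fitted effect of over 45% in size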
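AMA1 (3D7) with his tag at 25 nM final met compounds first, then biotinylated RON2 peptide at 25 nM; detection used donor plus acceptor beads, 10 µg/mL apiece, read by AlphaScreen after 30 min at room temperature.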
AmpC inh no detg: blocks E. coli AmpC beta-lactamase in detergent-free assay. AmpC nitrocefin hydrolysis, absorbance 480 nm, 0.0001% Triton. 330,000 tested, 0.52% active. Potency, µM (series often up to 57.1 µM), without a hit: at the top dose activity change, negative = inhibition, actives largely listed as inhibitors;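 further: plate controls were no compound for no effect and no enzyme for full effect; nearly all actives have a fitted effect of over 20% in size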
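20 mM phosphate pH 7.0 + 0.01% (detergent screen) or 0.0001% Triton X-100; 5.3 nM AmpC reagent; cpd preinc 15 min RT; nitrocefin (800 uM stock) to start; A480 q20 s × 4 min; Activity was normalised to no-enzyme and no-compound control wells.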
* = called active by the depositor; u = inconclusive; x = no result given; [ ] = remark or other dose. Unless noted, the call rests on the fitted dose curve; in most records, active means well fitted curve in the direction sought with a large enough effect; inconclusive means small, poorly fitted or top-dose-only effect, or another doubt; inactive means no such curve, though single readings can be large; an effect the other way counts as inactive or inconclusive. Potency means the concentration at half of the fitted maximal effect.

SMILES	AmpC detergent	NS1 function inh	AMA1 RON2 block	AmpC inh no detg
C=C1c2cccc(O)c2C(=O)C2C(=O)[C@]3(O)C(=O)C(C(N)=O)C(=O)[C@@H](N(C)C)[C@@H]3[C@@H](O)[C@H]12 (stereo not given in full)	x	x	0.891µM*	8.91µM*
CSCCC(C(=O)Nc1c(C)cccc1C)N1CCC(Cc2ccccc2)CC1 (stereo not given)	x	x	-12.7%	x
O=C(Nc1cccc(Oc2ccc(C(=O)O)c(C(=O)O)c2)c1)c1ccc(-c2ccccc2)cc1	0.4%	12.9%	-2.8%	-47.8%
CCN(C1CCCCC1)S(=O)(=O)c1ccc(S(=O)(=O)N2CCN(CCC#N)CC2)cc1	-15.0%	-34.0%	-4.4%	6.31µM*
CCc1cc(/C(Cc2ccccn2)=N\Nc2ccccc2)c(O)cc1O	-2.2%	7.2%	86.9%	25.1µM*
COc1ccc(OC)c(C2CC(=O)c3c([nH]c(C(=O)OC4CCC(C)CC4)c3C)C2)c1 (stereo not given)	16.8%	x	x	x
COc1ccc(OC)c(S(=O)(=O)N2CCN(c3c(C)cccc3C)CC2)c1	u	-43.8%	-7.2%	39.8µM*
COc1ccccc1NC(=O)c1nn(-c2ccccc2)ccc1=O	-3.3%	-1.4%	-3.0%	0.141µM*
Cc1ccc2nc(N/C(=N/S(=O)(=O)c3cccs3)c3ccccc3Cl)sc2c1	-12.9%	x	14.2%	12.6µM*
CCCCCCN1C[C@@H](O)[C@H](n2cc(C3CC3)nn2)C[C@@H]1c1ccc(C)cc1	x	x	-3.3%	x
CN(CC(=O)N1CCN(Cc2ccccc2)CC1)C(=O)Cc1cccc2ccccc12	2.0%	x	-15.2%	163.6%
COCCCNC(=O)CS(=O)(=O)Cc1nc(-c2cccc(OC)c2)oc1C	-14.8%	6.4%	-5.4%	8.6%
CCCCn1c(N)c(N(CCOC)C(=O)COc2ccc(Cl)cc2)c(=O)[nH]c1=O	-11.1%	x	1.3%	-17.4%
Cc1ccc(-c2nc(CS(=O)(=O)CC(=O)N3CCCCCC3)c(C)o2)cc1	-12.1%	-4.3%	4.0%	6.31µM*
O=C(Nc1nccs1)c1cn(-c2ccccc2)nc1-c1ccccc1	-1.7%	20.7%	-10.0%	-22.0%
Cc1ccc(NCCC(=O)c2ccccc2)cc1Cl	-4.8%	-0.9%	-4.0%	-24.5%
CCCC(c1nnnn1CS(=O)(=O)c1ccc(C)cc1)N1CCN(C2CCCC2)CC1 (stereo not given)	2.9%	10.0%	-5.7%	26.7%
COc1cc(C(CCN2CCOCC2)c2c(OC)cc(OC)c3c2OC(=O)CC3c2ccc(N(C)C)cc2)cc(OC)c1OC (stereo not given)	0.2%	-27.4%	20µM*	197.6%
CCN(CC)Cc1cc(O)c(CN(CC)CC)cc1O	-1.9%	-7.4%	7.94µM*	-2.8%
Cc1ccc(-c2nc(CS(=O)(=O)CC(=O)N3CCN(c4ccccc4)CC3)c(C)o2)cc1	21.1%	x	x	x
C[C@H]1c2cccc(O)c2C(O)=C2C(=O)[C@]3(O)C(O)=C(C(N)=O)C(=O)[C@@H](N(C)C)C3[C@@H](O)C21 (stereo not given in full)	-18.6%	x	-29.7%	-38.5%
CCOC(=O)c1c(NC(=O)CSc2nnc(-c3c[nH]c4ccccc34)n2C)sc2c1CCCC2	-4.4%	-5.3%	-4.9%	3.55µM*
CCC(=O)Nc1cccc(NC(=O)c2ccc3c(c2)OCO3)c1	1.9%	-4.7%	-5.8%	0.141µM*
Cc1ccccc1NC1=C/C(=N\S(=O)(=O)c2cccs2)c2ccccc2C1=O	-8.9%	-5.4%	8.91µM*	-38.8%
Cc1ccc2c(c1)C1(C(=O)N2)N2CCCC2C(C(=O)c2ccc3ccccc3c2)C12C(=O)Nc1ccccc12 (stereo not given)	-4.1%	10.7%	-14.2%	56.9%
SMILES	AmpC detergent	NS1 function inh	AMA1 RON2 block	AmpC inh no detg
C[C@H](CO)N1C[C@H](C)[C@@H](CN(C)Cc2ccccc2)Oc2c(NS(=O)(=O)c3cn(C)cn3)cccc2C1=O	x	x	12.4%	112.5%
Cc1ccc(/C=C/C2=Cc3c(sc(NC(=O)CSc4n[nH]c(N)n4)c3C#N)C(C)(C)C2)o1	-7.2%	18.5%	x	12.6µM*
CCC(=O)Nc1sc2c(c1C(=O)Nc1ccccc1C)CCC(C)C2 (stereo not given)	5.1%	x	x	x
CN(C)c1ccc(/C=C/c2ccc3c4ccccc4ccc3[n+]2-c2ccccc2)cc1	-13.3%	x	11.2µM*	71.1%
Cc1ccc(S(=O)(=O)N2CCN(CCC#N)CC2)cc1	6.3%	x	-1.9%	-6.3%
Cc1cc(-n2c(C)cc(C(=O)CSc3nnnn3-c3ccccc3)c2C)no1	u	-4.4%	-0.5%	-1.0%
COc1ccc(OCC(=O)N/N=C(\C)CC(=O)Nc2cccc([N+](=O)[O-])c2)cc1	-1.5%	x	78.1%	-25.7%
Cc1cc(C)n(C(C[N+](=O)[O-])c2ccc(Cl)cc2)n1 (stereo not given)	2.1%	8.0%	-1.7%	17.8µM*
CC1=C(C(=O)O)N2C(=O)C(NC(=O)c3ccccc3Cl)C2SC1 (stereo not given)	70.8µM*	1.3%	8.7%	-31.0%
NC(=O)c1c(NC(=O)CSc2nnc(-c3ccco3)n2-c2ccccc2)sc2c1CCC2	-5.6%	1.41µM*	-22.2%	-4.1%
O=C(CC1Oc2ccccc2NC1=O)NCCCN1CCOCC1 (stereo not given)	u	-6.1%	7.7%	2.51µM*
CN(C(=O)c1ccc(Cl)cc1)c1ccc(OCC(=O)Nc2cc(C(=O)O)ccc2Cl)cc1	x	x	1.5%	x
CC(C)N(CCn1c(SCC(=O)Nc2cccnc2Cl)nc2ccccc2c1=O)C(C)C	u	x	-0.6%	12.3%
Cc1ccccc1NS(=O)(=O)c1cc(C(=O)NCCSC2CCCCC2)ccc1C	-3.0%	u	-7.8%	1.26µM*
Cc1ccccc1NC(=O)Cc1nc(COC(=O)c2ccc(Cl)c(S(N)(=O)=O)c2)cs1	-15.1%	x	8.3%	35.5µM*
COC(=O)C1=C(C)OC(N)=C(C#N)C1c1ccc(OC)c(CSc2ccccn2)c1 (stereo not given)	1.0%	-19.2%	-15.0%	0.224µM*
COc1ccc(C2=NN(C(=O)CSc3ncccn3)C(c3ccc(OC)cc3)C2)cc1 (stereo not given)	-2.0%	1.1%	-15.2%	72.5%
Cc1onc(-c2ccccc2)c1C(=O)Nc1cccc(C#N)c1	2.8%	-20.0%	12.1%	11.2µM*
Fc1ccccc1N1CCN(c2ncnc3onc(-c4cccc(Cl)c4)c23)CC1	-1.1%	x	x	x
O=C(CCCCC(=O)NN=Cc1ccc(Cl)cc1)NN=Cc1ccc(Cl)cc1	x	x	15.0%	x
O=C(NC(=S)N1CCN(c2ccc(C(F)(F)F)cc2[N+](=O)[O-])CC1)c1cccs1	-0.8%	19.1%	-4.9%	14.1µM*
COc1ccc(-c2cc(C3CCNCC3)[nH]n2)cc1	-3.2%	9.9%	-5.6%	32.2%
O=C(NCC1CCCCC1)c1cc2ccccc2cc1O	2.1%	-34.4%	28.4%	14.1µM*
CC(C)C(NC(=O)c1c(F)cccc1F)C(=O)N1CCN(c2ncccn2)CC1 (stereo not given)	x	x	-10.6%	-23.7%
Cc1sc2nc(COC(=O)c3ccc(Cl)c(N)c3)[nH]c(=O)c2c1C	-3.8%	4.5%	3.2%	-38.9%
SMILES	AmpC detergent	NS1 function inh	AMA1 RON2 block	AmpC inh no detg
COc1ccc(NC(=O)CCC(=O)c2cccs2)cc1Cl	0.5%	-3.7%	15.3%	-15.6%
N[C@@H](CSCc1ccccc1)C(=O)O	x	4.5%	x	x
CCCN1CCCc2cc(CN(CCCN3CCOCC3)C(=O)Nc3ccc(OCC)cc3)ccc21	u	4.7%	26.7µM*	186.3%
Cc1ccc(S(=O)(=O)NNC(=O)C(=O)NNc2ccccn2)cc1	-4.1%	-12.0%	31.6µM*	-7.6%
CCOC(=O)CNC(=O)c1ccc2[nH]c3c(c2c1)CCCC3	-5.7%	-9.3%	-4.5%	-23.1%
N#Cc1cc(C(=O)c2cc(Cl)ccc2O)cn(-c2ccccc2)c1=O	-15.0%	-14.2%	-13.8%	-36.8%
Cc1c(Cl)cnc(NC(=O)COC(=O)c2cccc(S(=O)(=O)N3CCc4ccccc4C3)c2)c1Cl	6.3%	9.8%	13.0%	-27.4%
Cc1ccc(-c2csc3nc[nH]c(=S)c23)cc1	4.5%	2.2%	23.4%	4.0%
